# Measurements reported in PubChem BioAssay (NCATS).
# Inconclusive results are not listed. Active and inactive are the calls of the source. Calls follow the shape of the dose curve; as a rule, active = well fitted cell-killing curve with a large enough effect; inconclusive = small, poorly fitted or top-dose-only effect, or effect the other way; inactive = flat fitted curve, though single readings scatter.
# Test: qHTS for Inhibitors of ATXN expression: Validation of Cytotoxic Assay (AID 588349)
# Conditions: cytotoxicity counter-screen for ATXN expression inhibitors, cell viability; series mostly up to 57.1 µM; activity change, negative = cytotoxicity: at the top concentration
# Excerpt: Spinocerebellar ataxia type 2 (SCA2) is a multisystem neurodegenerative disease caused by a dominantly-acting mutation leading to expansion of a polyQ domain in the ataxin-2 protein (ATXN2). SCA2 patients develop progressive ataxia and later lose function in other neuronal systems. Prominent parkinsonian signs develop in some patients. Similar to many neurodegenerative disorders, no symptomatic or disease-modifying treatments are known.
# The primary objective of project is to identify compounds inhibiting ATXN2 expression and to test them for efficacy in SCA2 mouse models. To this end, in a collaboration between Dr. Daniel Scoles and scientists at NCGC, a cell-based assay adapted to high-throughput screening has been developed to screen the NIH Molecular Libraries Small Molecule Repository (MLSMR). Confirmed qHTS active compounds will be tested for toxicity against the human neuron-like SH-SY5Y cell line. This line is the parental cell type used to generate the transgenic line used in the primary assay, and so should provide an isogenic control to test the inherent toxicity of qHTS actives.
# NIH Chemical Genomics Center [NCGC]
# NIH Molecular Libraries Probe Centers Network [MLPCN]
# Assay Submitter (PI): Stefan Pulst and Daniel Scoles, University of Utah
# […] cultured cells will be dosed with titrated compounds and incubated for 72 hr at 37 degrees C. Toxicity will be assessed using the CellTiter Glo kit (Promega), which uses intracellular ATP concentration as a viability marker.
# % is scaled to controls: 0 for no effect and ±100 for the full control effect; potency is read from the fitted curve at half-maximal effect.
SMILES,"activity change, negative = cytotoxicity",Potency
C/C(=C\c1ccc(C(=O)O)cc1)c1ccc2c(c1)C(C)(C)CCC2(C)C,-2.1% (inactive),
O=C(O)C1=CC(=C(c2ccc(O)c(C(=O)O)c2)c2ccc(O)c(C(=O)O)c2)C=CC1=O,-18.5% (inactive),
NC1(C(=O)O)CCCCC1,-1.76% (inactive),
CCCCCCCCCC[Si](C)(C)CCC(=O)NC(Cc1ccc(C)cc1)c1ccccc1 (stereo not given),-10.8% (inactive),
NCC(O)c1ccc(O)c(O)c1 (stereo not given),-10.5% (inactive),
O=c1[nH]c(=S)[nH]c(-c2ccccc2)c1Cc1c(O)ccc2ccccc12,1.94% (inactive),
NC(=O)CNCCC(c1ccccc1)c1ccccc1,-16% (inactive),
CCn1c(=O)[nH]c2cc(Cl)c(Cl)cc21,-5.61% (inactive),
CCCCCCCCCC(=O)NC(CN1CCOCC1)[C@H](O)c1ccccc1 (stereo not given in full),-25.3% (inactive),
CSC(N)=NCCC[C@H](N)C(=O)O,-1.8% (inactive),
Nc1ccc(N2C(=O)c3ccccc3C2=O)c(Cl)c1,-5.31% (inactive),
C=CCN1CCc2c(cc(O)c(O)c2Br)[C@@H](c2ccccc2)C1,-29.3% (inactive),
Nc1ccc(CCNc2ncnc3c2ncn3C2OC(CO)C(O)C2O)cc1 (stereo not given),-6.14% (inactive),
CCCOC(=O)c1c(-c2ccccc2)nc(CC)c(C(=O)SCC)c1CCC,-11.4% (inactive),
C=C1C[C@@]23CC[C@H]4[C@@](C)(CCC[C@@]4(C)C(=O)O)[C@@H]2CC[C@]1(O)C3,-9.02% (inactive),
O=C(O)c1cccnc1C(=O)O,-6.07% (inactive),
Brc1c(Br)c(Br)c2[nH]cnc2c1Br,-7.29% (inactive),
CNCCNS(=O)(=O)c1cccc2cnccc12,-22.2% (inactive),
CC[n+]1c(/C=C/C=C2/N(C)c3ccccc3C2(C)C)sc2ccccc21,,3.16 µM (active)
Nc1nc2ccc(Cl)cc2c2nc(-c3ccco3)nn12,4.4% (inactive),

SMILES,"activity change, negative = cytotoxicity",Potency
N[C@H](C(=O)O)[C@H](Cc1ccccc1)C(=O)O,-9.22% (inactive),
NC(Cc1cccc(-c2ccccc2CP(=O)(O)O)c1)C(=O)O (stereo not given),-17.3% (inactive),
O=C1OC(=O)C2C3CCC(O3)C12 (stereo not given),-7.69% (inactive),
O=C(O)[C@H]1NCCC[C@H]1C(=O)O,1.86% (inactive),
C=CC1(C)CC(=O)C2(O)C(C)(O1)C(OC(C)=O)C(O)C1C(C)(C)CCC(O)C12C (stereo not given),-6.96% (inactive),
CC(O)C(O)[C@H]1CNc2nc(N)[nH]c(=O)c2N1 (stereo not given in full),12.6% (inactive),
O=c1ccn([C@@H]2O[C@H](COP(=O)(O)OP(=O)(O)O)[C@@H](O)[C@H]2O)c(=O)[nH]1,-13.1% (inactive),
CCCn1c(=O)c(C)cn2nc(N)nc12,-3.5% (inactive),
CC(C)NC[C@H](O)COc1ccc(CC(N)=O)cc1,-4.88% (inactive),
O=c1ccc2c(OCCCCc3ccccc3)c3ccoc3cc2o1,13.6% (inactive),
NC(=O)CC[C@H](N)C(=O)O,-4.41% (inactive),
C[C@]12C=CC(=O)C=C1CC[C@@H]1C2=CC[C@]2(C)[C@@H](C(=O)CN3CCN(c4cc(N5CCCC5)nc(N5CCCC5)n4)CC3)CC[C@@H]12,-29.3% (inactive),
c1ccc2c(c1)CCC[C@H]2Nc1nc2ccccc2[nH]1,-17.2% (inactive),
Cn1c(=O)c2[nH]c(C3CCCC3)nc2n(C)c1=O,-3.4% (inactive),
NCCCNCCCCNCCCN,-7.63% (inactive),
N[C@@H](Cc1ccc(O)c(I)c1)C(=O)O,-8.02% (inactive),
N[C@H](C(=O)O)[C@H](O)C(=O)O,-4.49% (inactive),
CC(/C=C/c1cccc(Oc2ccc(F)cc2)c1)N(O)C(N)=O (stereo not given),-18.4% (inactive),
N[C@H](C(=O)O)[C@H]1C[C@@H]1C(=O)O,5.9% (inactive),
CCCCCCCC/C=C\CCCCCCCC(=O)NCCc1ccc(O)c(O)c1,,31.6 µM (active)
